NR3A LBD binder = NR3A (human) ligand-binding domain modulation; 340,000 tested, 2.5% active; AID 1259313; Tm shift relative to glycine control, % at 25 µM; NR3A LBD differential scanning fluorimetry, Tm shift; 0% = protein alone, 100% = glycine-bound protein;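 active means melting temperature shift of at least 10% of the positive control shift, at one fixed dose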
ADAM10 inh = inhibitors of human ADAM10 | recombinant ADAM10, EDANS/DABCYL FRET peptide cleavage, 3 h | inhibition, % at 7 µM | 370,000 tested, 0.62% active;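 active means inhibition above a per-campaign cutoff equal to the mean of compounds falling between control-based bounds plus 3 SD, cut at about 20% in these data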;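 further: 0% = DMSO wells while the 100% control is not disclosed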
proKLK7 act = activators of human kallikrein-7 zymogen. P49862. purified proKLK7, EDANS-DABCYL substrate fluorescence; 100% is mature enzyme control, 0% vehicle. activation, % at 7 µM. 370,000 tested, 0.9% active;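 active means activation above the mean of all tested compounds plus 3 SD, computed per campaign excluding outliers beyond control limits, cut at about 13% in these data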
ADAM17 inh = ADAM17 inhibition, QFRET primary screen | inhibition, % at 6.95 µM | AID 720648 | recombinant ADAM17, EDANS/DABCYL FRET peptide cleavage | 370,000 tested, 0.83% active | P78536;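 active means inhibition above the mean of compounds lying between control limits plus 3 SD, set per campaign, cut at about 8.5% in these data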;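 further: 0% = DMSO-only wells as the low control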
FAS TE block = blocks the thioesterase domain of human fatty acid synthase; recombinant FAS-TE, OMFH fluorogenic substrate, fluorescence endpoint; 360,000 tested, 0.67% active; inhibition, % at 15 µM; AID 602261; P49327;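 active means compounds whose normalised, plate-corrected inhibition of enzyme fluorescence in the single-dose primary screen is 50% or more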;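 further: 0% = DMSO with enzyme and 100% = substrate without enzyme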
Active calls of the source: *. Sampled rows, rich in hits. Any-hit rate of the full collection: about 4.6%.

Cc1cc2nc(-c3ccc(SCC(=O)Nc4ccc5c(c4)OCCO5)nc3)[nH]c2cc1C was read as NR3A LBD binder 15*, ADAM10 inh -108, proKLK7 act -5, ADAM17 inh -32 and FAS TE block -13.
`O=C(COc1cc(Cl)c(Cl)cc1Cl)Nc1cccc(O)c1` gave NR3A LBD binder 18*, ADAM10 inh 1, proKLK7 act -1, ADAM17 inh -4 and FAS TE block 5.
Nc1nc(Nc2ccc(Cl)cc2)nc2ccccc12 was read as NR3A LBD binder 39*, ADAM10 inh -20, proKLK7 act -1, ADAM17 inh -3 and FAS TE block 7.
Cc1ccc(/C=N/NC(=O)c2nnn(-c3nonc3N)c2CSc2ccc(Cl)cc2)o1 was read as NR3A LBD binder 21*, ADAM10 inh 8, proKLK7 act 0, ADAM17 inh 2 and FAS TE block 8.
`CN(Cc1ccccc1)C(=O)OCc1cn(Cc2ccccc2C(F)(F)F)nn1` gave ADAM10 inh 5, proKLK7 act 0 and ADAM17 inh 2.
Cc1c(OCC(=O)OC(C)(C)C)ccc2c3c(c(=O)oc12)CCC3 was read as NR3A LBD binder 1, ADAM10 inh -27, proKLK7 act -2, ADAM17 inh -10 and FAS TE block 14.
Screening Cc1ccccc1CN1CCCCC(NC(=O)c2ccc(F)c(F)c2)C1=O (centres undefined) returned ADAM10 inh 3, proKLK7 act -1 and ADAM17 inh 0.
Cc1cccc2cc(CN(Cc3ccc(F)cc3)C(=O)C(F)(F)F)c3nnnn3c12 was read as NR3A LBD binder -5, ADAM10 inh -3, proKLK7 act 0, ADAM17 inh -4 and FAS TE block 32.
COC(=O)c1ccccc1NC(=O)COC(=O)/C=C/c1cccs1 was read as NR3A LBD binder 11*, ADAM10 inh -1, proKLK7 act 1, ADAM17 inh -3 and FAS TE block 11.
`CCOC(=O)c1cnn(-c2ccc(NS(=O)(=O)c3ccc(Cl)cc3)cc2)c1C(F)(F)F` gave NR3A LBD binder 16*, ADAM10 inh 15, proKLK7 act 0, ADAM17 inh 4 and FAS TE block 20.
`CCOC1=C2[C@@H](CN(S(=O)(=O)c3ccc(C)cc3)[C@H]2c2ccccc2)[C@H]2C(=O)N(c3ccccc3)C(=O)[C@H]2C1` gave ADAM10 inh -19, proKLK7 act 0, ADAM17 inh -4 and FAS TE block 28.
`CCOc1ccc2nc(SCC(=O)c3ccc(C)s3)sc2c1` gave NR3A LBD binder -7, ADAM10 inh 3, proKLK7 act 0, ADAM17 inh -3 and FAS TE block 28.
For O=S1(=O)c2c(NCc3ccco3)cccc2Oc2ccccc2CN1Cc1cn(Cc2cccc(F)c2)nn1 the results were ADAM10 inh -8, proKLK7 act -1 and ADAM17 inh 2.
`Nc1cc2ccncc2c2ccccc12` gave NR3A LBD binder 9, ADAM10 inh inactive, proKLK7 act 103*, ADAM17 inh -474 and FAS TE block -9.
Screening COc1ccc(NC(=O)N(C)[C@H]2C[C@H]3c4[nH]c5c(-c6ccccc6)cccc5c4CCN3C(=O)[C@H]2[C@H](C)O)cc1 returned ADAM10 inh -264, proKLK7 act -3 and ADAM17 inh -65.
Screening O=C(Cc1ccc(Cl)cc1)Nc1ccc2oc(=O)ccc2c1 returned NR3A LBD binder 0, ADAM10 inh -109, proKLK7 act 4, ADAM17 inh -34 and FAS TE block 3.
O=C(N/N=C/c1cccc([N+](=O)[O-])c1)c1cc(-c2ccc3c4c(cccc24)CC3)n[nH]1 was read as NR3A LBD binder 18*, ADAM10 inh 3, proKLK7 act 0, ADAM17 inh 0 and FAS TE block 4.
CC(C)C[C@H](NC(=O)c1ccccn1)C(=O)N1CCC[C@H]1C(=O)NCc1ccccc1 was read as ADAM10 inh -9, proKLK7 act 0 and ADAM17 inh -1.
Screening CCOP(=O)(OCC)c1nc(-c2ccc(OC)cc2)oc1N1CCOCC1 returned NR3A LBD binder -1, ADAM10 inh inactive, proKLK7 act 1, ADAM17 inh -163 and FAS TE block -5.
CC(=O)NC1CCCCN(C(C)C)C1=O (centres undefined) was read as ADAM10 inh -2, proKLK7 act 0 and ADAM17 inh -5.
`CCOc1ccc(/C=N/NC(=O)c2cc3ccccc3cc2OC)cc1` gave NR3A LBD binder 24*, ADAM10 inh -24, proKLK7 act -2, ADAM17 inh -10 and FAS TE block 17.
`O=C(N/N=C/c1ccccc1)c1ccc(NC(=O)c2ccc(F)cc2)cc1` gave NR3A LBD binder 33*, ADAM10 inh 9, proKLK7 act 0, ADAM17 inh 1 and FAS TE block -5.
Screening COc1ccc(CCC[C@@H](CCC(=O)N(c2ccccc2)c2ccccc2)CCc2ccccc2)cc1 returned ADAM10 inh -17, proKLK7 act -2 and ADAM17 inh -7.
`O=C(OC12CCCN(C1)/C(=C/c1ccc(Cl)cc1)C2)c1ccco1` (centres undefined) gave ADAM10 inh -8, proKLK7 act 0 and ADAM17 inh 3.
COc1cccc(NC(=O)Nc2c(-c3ccc(C)cc3)nc3ncccn23)c1 was read as ADAM10 inh -259, proKLK7 act -3 and ADAM17 inh -66.
Screening COc1ccc(CC(=O)Nc2cccc(SC)c2)cc1 returned NR3A LBD binder 16*, ADAM10 inh -2, proKLK7 act 0, ADAM17 inh -2 and FAS TE block 3.
Screening CSCCCNC(=O)c1oc(=O)c2ccccc2c1-c1ccc(C)cc1 returned ADAM10 inh -8, proKLK7 act 0 and ADAM17 inh -3.
For CC(C)OCC1CC(CC(=O)Nc2ccc([N+](=O)[O-])cc2)C(=O)O1 (centres undefined) the results were NR3A LBD binder 18*, ADAM10 inh -2, proKLK7 act 0, ADAM17 inh 0 and FAS TE block 1.
For COc1cccc(C(=O)Nc2ccc(NC(=O)C(C)(C)C)cn2)c1 the results were NR3A LBD binder 17*, ADAM10 inh -4, proKLK7 act 0, ADAM17 inh -5 and FAS TE block -2.
For COc1ccc(C2SCCN2C(=S)Nc2ccc(Cl)cc2)cc1 (centres undefined) the results were NR3A LBD binder 3, ADAM10 inh -1, proKLK7 act 0, ADAM17 inh -2 and FAS TE block 14.
For Cc1ccc(-c2csc(N(CCO)CCCn3c(C(F)(F)F)nc4cc(C(F)(F)F)ccc43)n2)cc1 the results were NR3A LBD binder 19*, ADAM10 inh -3, proKLK7 act 1, ADAM17 inh -1 and FAS TE block 14.
Cc1ccc(-n2c(SCC(=O)c3ccc(-c4ccccc4)cc3)nnc2-c2ccc(C(C)(C)C)cc2)cc1 was read as ADAM10 inh -1, proKLK7 act 1 and ADAM17 inh 2.

Screens deposited in PubChem by several laboratories.
